Holding throughout (test): NCI-60 one-dose screen, 48 h (100 = growth as untreated, 0 = no growth, -100 = all killed)
Settings in all cases: 10 µM unless noted

The test system of experiment [1] is DU-145 prostate.
In experiment [2] the test system is K-562 leukemia.
Experiment [3] has as its system MALME-3M melanoma.
Experiment [4] relates to MDA-MB-231 breast.
Experiment [5] has as its system RXF 393 renal.
The subject of experiment [6] is SF-268 CNS.
In experiment [7] the test system is SF-295 CNS.
Experiment [8] has as its system SF-539 CNS.
For experiment [9], the system named is UACC-257 melanoma.
The test system of experiment [10] is M14 melanoma.

SMILES strings stand for the structures. This is part of a sample that, as a whole, favours compounds with a hit. Of some 83,000 tested, about 20% had one in any assay.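 Results are percent growth after 48 hours of single-concentration exposure. 100 means growth as in untreated cells, lower positive values show inhibition; negative values down to -100 show cell death.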 Unmarked numbers belong to inactive results. Active and inactive are the calls of the source. How the source made its calls: active means growth percent below 10; inactive means the rest.

For `Nc1ccc2c(c1)Cc1cc(Br)ccc1-2`, the growth in experiment [1] was 109%; in experiment [2] it was 92.2%; in experiment [3], 118%; in experiment [4], 84%; in [5] it was 112%; in experiment [6], 88%. In addition, the growth in experiment [7] is 107%; in experiment [8] it was 100%; in experiment [9] it was 122%; in experiment [10] it was 118%.

In the case of `O=C1C(N2CC2)=C(N2CC2)C(=O)C(N2CC2)=C1N1CC1`, the growth was -15.5% (active) in experiment [1]; 29.2% in experiment [2]; -67.5% (active) in experiment [3]; 93.3% in experiment [4]; -73.4% (active) in experiment [5]; 19.9% in experiment [6]. Also, the growth in experiment [7] was -17.9% (active); in experiment [8], -67.1% (active); in experiment [9], -44.1% (active); in [10], -82.4% (active).

With `Fc1cccc(NCOOC2(OOCNc3cccc(F)c3)CCCCC2)c1`, the growth in experiment [1] is 98.6%; in [2], 41.3%; in [3], 101%; in experiment [4], 103%; in [5], 108%; in experiment [6] it was 93%. In addition, the growth was 94.3% in experiment [7], 91.2% in experiment [8], 88.7% in [9] and 91.6% in [10].

As to `O=P(Oc1ccc(Cl)cc1)(N1CC1)N1CC1`, the growth in experiment [1] is 54.4%; in experiment [2] it was 85.3%; in experiment [3] it was 104%; in experiment [4] it was 106%; in experiment [5], 73.9%; in [6], 89%. Further, the growth in experiment [7] was 66.2%; in [8], 81.4%; in experiment [9] it was 94.8%; in [10] it was 86.5%.

Consider `COC(=O)[C@@H](C)C[C@H](Cc1ccccc1)NC(=O)c1csc([C@@H](C[C@H](C(C)C)N(C)C(=O)[C@@H](NC(=O)[C@H]2CCCCN2C)c2ccc(F)cc2)OC(C)=O)n1`, for which the growth was 6.65% (active) in experiment [1]; 2.45% (active) in experiment [2]; 65.8% in experiment [3]; -9.8% (active) in experiment [4]; 74.7% in experiment [5]; 13.2% in experiment [6]. Besides, the growth in [7] is 3.25% (active); in experiment [8], -17.9% (active); in experiment [9], 53.2%; in [10] it was -6.9% (active).

Consider `Cn1cc(-c2csc(-c3cn(CCCCN4CCCCC4)c4ccc(F)cc34)n2)c2cccnc21`, for which the growth in experiment [1] is -81% (active); in [2], -76.1% (active); in [3], -68.4% (active); in experiment [4], 71.4%; in experiment [5], 26.8%; in experiment [6], 72%. Further, the growth in [7] is 99.7%; in [8], 75.3%; in [9] it was -42.6% (active); in experiment [10] it was -78.7% (active).

As for `Cc1cccc(N2CCN(C(C)C#N)CC2)c1` (stereo not given), the growth in experiment [1] was 107%; in experiment [2], 98.4%; in experiment [3] it was 102%; in [4], 104%; in [5] it was 105%; in experiment [6], 103%. In addition, the growth in [7] is 84.6%; in [8], 104%; in experiment [9], 97.9%; in [10], 105%.

Take `COC(=O)[C@@H](C)C[C@H](Cc1ccccc1)NC(=O)c1csc([C@@H](C[C@H](C(C)C)N(C)C(=O)[C@@H](NC(=O)[C@H]2CCCCN2C)C(C)C)OC(C)=O)n1`: the growth in [1] is 10.3%; in experiment [2] it was 1.46% (active); in experiment [3], 51.5%; in [4], 1.38% (active); in [5] it was 75.3%; in experiment [6], 17.1%. Besides, the growth was -2.48% (active) in [7], -23% (active) in experiment [8], 41.7% in experiment [9] and -32.1% (active) in experiment [10].

On to `NC(=O)c1c(Br)n(C2OC(CO)C(O)C2O)c2ncnc(N)c12` (stereo not given), for which the growth in experiment [1] is 1.13% (active); in experiment [2], 1.67% (active); in experiment [3], 13.2%; in [4] it was 50.6%; in [5] it was -16.4% (active); in experiment [6], 20.1%. For the same molecule, the growth in experiment [7] was 38.9%; in [8], 13.7%; in experiment [9], -0.624% (active); in [10], 2.28% (active).

On to `COC(=O)[C@@H](C)C[C@H](Cc1ccccc1)NC(=O)c1cccc([C@@H](C[C@H](C(C)C)N(C)C(=O)[C@@H](NC(=O)[C@H]2CCCCN2C)C(C)C)OC(C)=O)n1`, for which the growth in [1] was 10.5%; in experiment [2] it was 7.86% (active); in [3] it was 77.9%; in [4] it was -4.66% (active); in [5], 46.1%; in [6], 30.8%. Also, the growth in [7] is 6.28% (active); in experiment [8] it was 2.03% (active); in experiment [9] it was 49.7%; in experiment [10], -10.9% (active).

As to `COC(=O)CCc1c[nH]c2ccc(N(CCCl)CCCl)cc12`, the growth in [1] was 33.3%; in [2], 70.7%; in [3], 71%; in [4], 121%; in experiment [5], 46.8%; in [6], 40.6%. Further, the growth in experiment [7] was 32.9%; in [8] it was 23.2%; in experiment [9] it was 85.9%; in [10], 45.4%.

For the molecule `CC1=C(CN)C2=C(C)C3(CC3)[C@@](C)(O)C(=O)C2=C1`, the growth in experiment [1] is 48.5%; in experiment [2] it was 111%; in experiment [3], 96.2%; in [4], 95.2%; in experiment [5], 91.6%; in experiment [6], 72.1%. In addition, the growth was 78.9% in [7], 94.8% in experiment [8], 87.2% in experiment [9] and 96.1% in experiment [10].

On to `O=C1NC(=O)C(=Cc2cccn2CCCCCn2c3ccccc3c(=O)c3ccccc32)C(=O)N1`, for which the growth is 113% in experiment [1]; 89.1% in experiment [2]; 119% in experiment [3]; 116% in [4]; 110% in experiment [5]; 102% in [6]. The growth in [7] was 99.4%; in [8] it was 102%; in experiment [9] it was 104%; in experiment [10], 102%.

For the origin of these results see PubChem BioAssay (NCI).
